# High-throughput results (PubChem BioAssay)
# An excerpt weighted towards active compounds, which were near 19% of everything screened.
# DT40 TDP1 no CPT: qHTS for Inhibitors of human tyrosyl-DNA phosphodiesterase 1 (TDP1): qHTS in cells in absence of CPT. DT40 Tdp1-/- hTDP1 cells, no CPT, ATP luminescence, 48 h. Potency, µM (titrated, usually from 46.2 µM), for the others: at the highest dose activity change, negative = growth inhibition, most hits filed as inhibitors. 420,000 compounds, 15% hits; note: potency is the fitted concentration of half-maximal effect; nearly all actives have a fitted effect of over 55% in size
#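 Stably hTDP1-transfected Tdp1-null chicken DT40 cells were treated with library compounds minus camptothecin and grown for at least 48 hr at 37 °C, after which cellular ATP was quantified by luminescence.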
# TDP1 cell CPT: growth inhibition of DT40 Tdp1-/-;hTDP1 cells with camptothecin (screen for TDP1 inhibitors). chicken DT40 Tdp1-/-;hTDP1 cells + 20 nM CPT, ATP luminescence, 48 h. Potency, µM (highest dose often 46.2 µM), for inactives: top-dose activity change, negative = growth inhibition, usual class: inhibitors. 420,000 compounds, 12% hits. AID 686979; note: potency is the fitted concentration of half-maximal effect; nearly all actives have a fitted effect of over 55% in size
#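 Chicken DT40 Tdp1-/- cells stably complemented with human TDP1 were seeded at 400 cells/well in medium containing 20 nM camptothecin, exposed to pin-transferred compounds, and grown at 37 °C for at least 48 hr. Viability was read as ATP luminescence.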
# HT1080 IDH1KD tx: toxicity to HT-1080 IDH1 knockdown cells (counter line); HT-1080 IDH1 knockdown viability, ATP luminescence, 48 h; Potency, µM (titrated, usually from 46.1 µM), inactives show top-dose activity, negative = toxicity, most hits filed as cytotoxic; 360,000 compounds, 2% hits; AID 686971;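 note: potency is the fitted concentration of half-maximal effect; 0% = DMSO wells and -100% = cell-free medium wells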
#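 In this qHTS, HT-1080 cells depleted of IDH1 are exposed for 48 h at 37 °C to compound titrations. Toxicity is scored from CellTiter-Glo luminescence, with DMSO as full viability and medium alone as none.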
# IL-1B inflam inh: blocks inflammasome-driven IL-1 beta release | activity change, % at 57.5 µM | AID 743279 | 360,000 compounds, 4.7% hits | THP-1 LPS/ATP IL-1B secretion, AlphaLISA, 16 h; stronger effect = lower value; in the data active = activity change below about -50%; inconclusive = mostly about -30% to -49%
#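 Secreted IL-1B measured by AlphaLISA bead assay after 16 h compound exposure of THP-1 cells; compounds (final up to 57.5 uM) added 1 h before LPS (250 ng/mL) and ATP (1.25 mM) stimulation; lower signal means less secretion.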
# HT1080NT lethal: kills 2HG-producing HT-1080-NT fibrosarcoma cells | 360,000 compounds, 1.6% hits | HT-1080-NT fibrosarcoma viability, CellTiter-Glo ATP luminescence, 48 h | AID 686970 | Potency, µM (highest dose often 46.1 µM), for the others: at the highest dose activity, negative = less viability, most hits filed as cytotoxic;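 note: NT is the 2HG producing partner of a matched IDH1 knockdown line; potency is the fitted concentration of half-maximal effect; 0% = DMSO-treated cells and -100% = media-only wells without cells; nearly all actives have a fitted effect of over 55% in size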
#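 Toxicity toward the 2HG-producing NT line was scored as %Activity, normalised to DMSO and no-cell wells, from CellTiter-Glo luminescence after 48 hours' treatment.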
# * = called active by the depositor; ? = inconclusive; nt = not tested or not shown; ! = a repeat was not active; [ ] = another dose, or the depositor's remark. Unless noted, calls come from the whole dose curve; as a rule, active = well fitted curve in the direction sought with a large enough effect; inconclusive = small, poorly fitted or top-dose-only effect, or another doubt; inactive = no such curve, though single readings can be large; an effect the other way counts as inactive or inconclusive. Unless noted, % is set by controls: 0 for no effect and ±100 for the full control effect.
SMILES,DT40 TDP1 no CPT,TDP1 cell CPT,HT1080 IDH1KD tx,IL-1B inflam inh,HT1080NT lethal
CC(C)c1nc(C(=O)N2CCOc3ccc(CN4CCN(c5ccccn5)CC4)cc3C2)cs1,14.6µM*,-17.6%[9.04 µM],nt,nt,nt
COc1ccc(NC(=O)CC2Nc3ccccc3NC2=O)cc1 (configuration not stated),23.1µM*,?,nt,nt,nt
CN(CCN1CCOCC1)C(=O)c1cc(COc2ccc(F)cc2Cl)on1,-21.8%,-15.3%,5.5%,-11.9,3.4%
CC1CCN(CC(=O)N2CCCc3c2c(=O)oc2ccc(OCc4ccccc4)cc32)CC1,13µM*!,?,?,-25.1,?
CC(C)C(=O)Nc1ccc(N2CCOCC2)c(S(=O)(=O)Nc2ccccc2Cl)c1,13µM*,?,-1.9%,-14.4,2.5%
Cc1ccc(OCc2nnc(NC(=O)c3ccco3)s2)cc1,-12.9%,-15.1%,12.8%,18.2,11.2%
CCn1c(=O)cc(OCC(=O)NC2CC2)c2ccccc21,30.0%,2.1%,-1.6%,-16.4,-19.6%
CSc1ccc(/C=N/N2CCN(C)CC2)cc1,-0.3%,17.9%,-1.0%,-0.9,6.2%
COc1cc(NC(=O)c2ccccn2)cc(OC)c1OC,?,16.4µM*,5.7%,2.9,13.8%
CCn1c(=O)c(C(=O)Nc2nc3ccccc3[nH]2)c(O)c2ccccc21,2.59µM*,2.91µM*,10.3µM*,25.1,7.31µM*
COc1ccccc1CNC(=O)[C@H](C)NC(=O)C1CCN(C(=O)[C@@H]2CCCN2C(=O)OC(C)(C)C)CC1,-17.9%,-16.5%,-0.9%,-12.1,-2.1%
O=C(Nc1ccccc1Cl)N1CCCN(c2nc(-c3ccccc3)ns2)CC1,?,?,?,-20.5,?
O=C(c1cc(C(F)(F)F)cc(C(F)(F)F)c1)N1CCC2(CC1)CN(Cc1ccncc1)C2,?,-6.3%,nt,nt,nt
c1ccc2c(C3=NNC(=NC4CCCCC4)SC3)c[nH]c2c1,?,?,?,-96.3*,?
CC(=O)C(=Cc1ccc(Cl)cc1)C(=O)c1ccccc1,18.4µM*,18.4µM*,?,-107.9*,?
CCNC(=O)C1(C)CCCN(C(=O)c2cc(-c3cccs3)oc2C)C1 (configuration not stated),?,?,-12.1%,?,-0.5%
CCOC(=O)Cn1c(CN(C)Cc2ccccc2)nc2c1c(=O)n(C)c(=O)n2C,11.6µM*,9.2µM*,-15.6%,-10.5,-5.6%
CC(=O)Nc1ccc(NC(=O)c2cnn(-c3ccccc3)c2C2CCN(C(=O)OC(C)(C)C)CC2)cc1,-21.8%,-23.3%,nt,nt,nt
CCOc1cc(NC(=O)Nc2ccc(F)cc2)c(OCC)cc1NC(=O)CC,5.3%,-2.1%,10.6%,-0.4,14.8%
CCOC(=O)c1c(NC(NC(C)=O)C(Cl)(Cl)Cl)sc2c1CCCC2 (configuration not stated),?,16.4µM*,-29.4%,14.3,?
COc1ccc(Cc2nnc(Nc3ccc4c(c3)OCCO4)[nH]c2=O)cc1,-19.7%,-0.2%,-3.9%,3.6,11.5%
CC(=O)c1cccc(NC(=O)CC(c2ccc(C)cc2)N2Cc3ccccc3C2=O)c1 (configuration not stated),16.4µM*,?,nt,nt,nt
CCc1ccc(N2CC(C(=O)OCC(=O)Nc3ccc(C#N)cc3)CC2=O)cc1 (configuration not stated),-5.5%,-22.4%,9.6%,-4.0,-2.4%[9.24 µM]
CSc1c(CC(=O)Nc2ccccc2C(F)(F)F)n(Cc2ccccc2)c2ccccc12,?,?,?,20.3,?
